These results are taken from PubChem BioAssay (Tox21).

Experiment [1] is described as follows: qHTS assay to identify small molecule agonists of the NFkB signaling pathway (AID 1159509; active = well fitted curve in the direction sought with a large enough effect in the signal ratio in the repeat runs, not every such curve was filed as active; the % refers to the signal ratio; note: series mostly up to about 61 µM). An outline of the steps:
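NFkB-bla ME-180 cells with a beta-lactamase reporter under an NF-kB response element were plated overnight, treated with compounds in DMSO for 5 hr at 37 C, then loaded with FRET substrate for 1.5 hr at room temperature.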
Background: In qHTS, concentration-response curves come from the screen itself.

A short description of experiment [2]: qHTS assay to identify small molecule agonists of the endoplasmic reticulum stress response signaling pathway - cell viability counter screen (AID 1159517; calls by dose curve; note: nearly all actives have a fitted effect of over 50% in size; note: potency is the fitted concentration of half-maximal effect). An outline of the steps: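 Counter-screen wells were identical to the reporter wells. Cells were plated at 1,500 per well and dosed for 5 hr, then read for luminescence 30 min after CellTiter-Glo addition.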

Experiment [3] addresses Nuclear receptor ROR-gamma (Homo sapiens) (UniProt P51449). In words: qHTS assay to identify small molecule antagonists of the retinoid-related orphan receptor gamma (ROR-gamma) signaling pathway (AID 1159521; note: nearly all actives have a fitted effect of over 50% in size; note: potency is the fitted concentration of half-maximal effect). An outline of the steps: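 Tet-on RORγ CHO cells carrying a ROR response element–luciferase reporter were pretreated with compounds for 2 h, then induced with 1 uM (final) doxycycline hyclate for 16 h at 37 C. Antagonism was read as decreased ONE-Glo luminescence.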

A short description of experiment [4]: qHTS assay to identify small molecule agonists of the AP-1 signaling pathway - cell viability counter screen (AID 1159525; calls by dose curve; note: nearly all actives have a fitted effect of over 55% in size). An outline of the steps: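 AP-1-bla ME-180 cells in Opti-MEM with 0.5% dialyzed FBS, compound exposure 5 h at 37 C in 15-point titration. Viability read in the same wells as ATP content by CellTiter-Glo luminescence, normalised to tetra-n-octylammonium bromide and DMSO controls.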

Experiment [5] can be described thus: qHTS assay to identify small molecule agonists of the vitamin D receptor (VDR) signaling pathway - cell viability counter screen (AID 743224). Note: nearly all actives have a fitted effect of over 50% in size. Note: potency is the fitted concentration of half-maximal effect. The essentials:
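VDR-bla cell line, quantitative HTS format; 16 h compound incubation (37C, 5% CO2); ATP-based CellTiter-Glo luminescence measured in the reporter assay wells.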

Experiment [6] can be described thus: qHTS assay to identify small molecule antagonists of the vitamin D receptor (VDR) signaling pathway - cell viability counter screen (AID 743225). Note: nearly all actives have a fitted effect of over 50% in size. Note: potency is the fitted concentration of half-maximal effect. The essentials: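 VDR-bla HEK 293T cells, 4 h pre-incubation at 37C, then compound plus 1-alpha,25-dihydroxyvitamin D3 (3 nM final) for 16 h. After the beta-lactamase FRET read, CellTiter-Glo was added to the same wells; luminescence after 30 min at room temperature.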

A short description of experiment [7]: qHTS assay to identify small molecule antagonists of the retinoid-related orphan receptor gamma (ROR-gamma) signaling pathway - cell viability counter screen (AID 1159520). Note: nearly all actives have a fitted effect of over 50% in size. Note: potency is the fitted concentration of half-maximal effect. The essentials:
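Tet-on ROR gamma CHO cells were given compounds for 2 hr, then doxycycline hyclate at 1 uM final, and incubated 16 hr at 37 C. Viability was measured as ATP content by CellTiter-Glo luminescence.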

Experiment [8] can be described thus: qHTS assay to identify small molecule agonists of the AP-1 signaling pathway (AID 1159526; calls by dose curve).
Experiment [9] is described as follows: qHTS assay to identify small molecule agonists of the endoplasmic reticulum stress response signaling pathway (AID 1159516; active = well fitted activation curve with a large enough effect in the signal ratio in the repeat runs, not every such curve was filed as active; the % refers to the signal ratio). An outline of the steps: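 ER stress element reporter (bla) in HeLa. 1,500 cells/well, overnight attachment; 5 hr compound; 2 hr RT substrate; dual-emission fluorescence.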
Experiment [10] is described as follows: qHTS assay to identify small molecule agonists of the NFkB signaling pathway - cell viability counter screen (AID 1159515; calls by dose curve; note: series mostly up to about 61 µM; nearly all actives have a fitted effect of over 55% in size). An outline of the steps:
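Viability in NFkB-bla ME-180 cells was measured by CellTiter-Glo luminescence, 30 min room temperature, in wells already treated 5 hr with compounds and read for reporter FRET.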

“And” between values parts separate entries of the source, which are not always exact repeats. Equal entries are not always repeated. Records with an inconclusive call do not appear. More than one record can exist for a structure, and the calls need not agree. The source made the active and inactive calls. Unless noted, calls come from the whole dose curve; as a rule, active = well fitted curve in the direction sought with a large enough effect in the repeat runs; inconclusive = weak or mixed curves; inactive = no such curve, though single readings can be large; an effect the other way counts as inactive or inconclusive.

For the compound `Cc1ccc(-c2c(Cl)nc(C#N)n2S(=O)(=O)N(C)C)cc1`, the result in experiment [1] was inactive. The Potency result in [2] and in [4] was “inactive” in each case. In addition, in experiment [3], the Potency is 21.7 µM (active).

As to `CO[C@@H]1[C@H](OC(=O)NC(=O)CCl)CC[C@]2(CO2)[C@H]1[C@@]1(C)O[C@@H]1CC=C(C)C`, the Potency result in experiment [5] is “inactive”. For the same compound, the result in experiment [1] was inactive.

As to `O=C(CBr)Nc1ccc(Cl)cc1C(=O)c1ccccc1F`, the Potency result in experiment [5], in [6], in [7], in experiment [3] and in experiment [4] was “inactive” each time. The result in [1] was inactive. Besides, in experiment [2], the Potency was 23.9 µM (active).

As to `COP(=O)(OC)O/C(=C/Cl)c1cc(Cl)c(Cl)cc1Cl`, the call in experiment [1] was inactive. Besides, the Potency result in experiment [7] and in experiment [4] was “inactive” throughout.

As to `O=[N+]([O-])c1cc(C(F)(F)F)cc([N+](=O)[O-])c1Cl`, the Potency result in [5], in experiment [6], in experiment [2], in [7], in [3] and in experiment [4] was “inactive” in each case. The compound was called inactive in experiment [1] and in experiment [8].

Take `CCC(COC(=O)c1cc(OC)c(OC)c(OC)c1)(c1ccccc1)N(C)C` (stereo unspecified): the Potency result in experiment [5], in experiment [6], in [2], in [7], in [3] and in experiment [4] was “inactive” each time. Also, the call in experiment [1] and in experiment [9] was inactive.

For `C=CC(=O)NCNC(=O)C=C`, the Potency result in experiment [5], in experiment [2], in [7] and in [4] was “inactive” in each case. In addition, the compound was called inactive in [1] and in experiment [8].

Turning to `CC(Cl)Cl`, the Potency result in [5], in [6], in experiment [2], in experiment [7], in [3] and in experiment [4] was “inactive” throughout. The compound was called inactive in experiment [1] and in experiment [8].

With `O=C(CCl)c1ccc(Cl)cc1Cl`, the Potency result in experiment [5] is “inactive and 18.8 µM (active)”; in experiment [2], 10.7 µM (active); in experiment [7] it was 11.9 µM (active); in experiment [3], 10.6 µM (active). The Potency entry in [6] and in experiment [4] was “inactive” in each case. In experiment [1], the result was inactive.

Consider `CCCCCCC#N`, for which the Potency entry in experiment [5], in experiment [6], in [2], in [7], in experiment [3] and in experiment [4] was “inactive” in each case. The compound was classed as inactive in experiment [1] and in experiment [8].

On to `O=[N+]([O-])C(Br)(CO)CO`, for which the call in experiment [1] and in experiment [9] was inactive. Besides, the Potency in [7] is 43.3 µM (active); in experiment [3], 48.6 µM (active). The Potency entry in experiment [4] was “inactive”.

Regarding `C=CC(=O)OC(C)(C)C`, the Potency entry in [5], in experiment [6], in experiment [7], in experiment [3] and in experiment [4] was “inactive” throughout. Moreover, the compound was called inactive in experiment [1], in experiment [9] and in experiment [8].

Take `C=CCC1([C@H](C)CCC)C(=O)NC(=O)NC1=O`: the Potency result in [5], in [6], in experiment [2], in experiment [7], in [3] and in experiment [4] was “inactive” in each case. Besides, the outcome in experiment [1] and in experiment [8] was inactive.

In the case of `Cn1cc[n+](C)c1` (tested in a mixture with another compound), the Potency entry in [5], in experiment [6], in experiment [2], in experiment [7], in experiment [3] and in [4] was “inactive” each time. For the same compound, the call in experiment [1] and in experiment [8] was inactive.

As for `O=C(Nc1ccccc1)Nc1cnns1`, the Potency entry in [5], in [6], in experiment [7], in experiment [3] and in experiment [4] was “inactive” throughout. Moreover, the compound was called inactive in [1] and in [8].

`[CH3][Sn]([CH3])([Cl])[Cl]`: the Potency result in experiment [5], in experiment [6], in experiment [2] and in experiment [4] was “inactive” in each case. The result in [1] and in experiment [9] was inactive. For the same compound, the Potency in [3] was 4.93 µM (active) and 6.86 µM (active).

As to `O=NN1CCNCC1`, the Potency result in [5], in experiment [2], in [7] and in [4] was “inactive” throughout. The compound was called inactive in experiment [1] and in [8].

For `C#CCOC(C(=O)OCCN(C)C)(c1ccccc1)c1ccccc1`, the Potency entry in [5], in [2], in experiment [7], in [3] and in [4] was “inactive” each time. In addition, the call in experiment [1] and in experiment [8] was inactive.

Consider `CC(C)(C)C(O)C(Oc1ccc(Cl)cc1)n1cncn1` (stereo unspecified), for which the Potency result in [6], in experiment [7] and in experiment [4] was “inactive” in each case. In addition, in [1], the result was inactive.

As for `OCCCBr`, the Potency entry in experiment [5], in experiment [7], in experiment [3] and in [4] was “inactive” throughout. Also, in experiment [1], the call was inactive.

Consider `O=C(CBr)c1ccccc1`, for which the Potency entry in experiment [5], in [6], in [2], in experiment [7], in [3] and in experiment [4] was “inactive” in each case. Besides, the call in experiment [1] and in [9] was inactive.

Consider `CCn1cc[n+](C)c1`, for which the Potency entry in [5], in experiment [6], in experiment [10], in experiment [2], in [7] and in [4] was “inactive” throughout. Also, the compound was classed as inactive in experiment [9] and in experiment [8].

`CCOP(=S)(OCC)SCn1nnc2ccccc2c1=O`: the Potency in experiment [5] was 54.9 µM (active); in [6], 49 µM (active). Further, the call in [1] and in [8] was inactive. Moreover, the Potency result in [2], in [7] and in experiment [4] was “inactive” throughout.

`C=CC[C@]1(O)CC[C@H]2[C@@H]3CCC4=CC(=O)CCC4=C3C=C[C@@]21C`: the Potency result in experiment [5], in experiment [6], in experiment [2] and in experiment [4] was “inactive” in each case. The call in experiment [1] and in experiment [8] was inactive. Further, the Potency in experiment [3] was 2.98 µM (active).
